This passage reports growth results from PubChem BioAssay (NCI).

Common to all, as to assay: NCI-60 one-dose screen, 48 h (100 = growth as untreated, 0 = no growth, -100 = all killed)
Conditions in all cases: 10 µM unless noted

Assay [1] deals with NCI-H226 lung.
The subject of assay [2] is NCI-H322M lung.
In assay [3] the test system is HOP-62 NSCLC.
Assay [4] relates to NCI-H460 lung.
Assay [5] concerns HOP-92 NSCLC.
The subject of assay [6] is NCI-H522 lung.
Assay [7] relates to A549/ATCC NSCLC.
Assay [8] deals with 786-0 renal.
For assay [9], the system named is COLO 205 colon.
Assay [10] deals with DU-145 prostate.
Assay [11] deals with K-562 leukemia.
The subject of assay [12] is MALME-3M melanoma.
The subject of assay [13] is MDA-MB-231 breast.
Assay [14] has as its system RXF 393 renal.
Assay [15] relates to SF-268 CNS.
Assay [16] relates to SF-295 CNS.
For assay [17], the system named is SF-539 CNS.
For assay [18], the system named is UACC-257 melanoma.
The test system of assay [19] is M14 melanoma.
Assay [20] relates to NCI-H23 lung.

SMILES strings stand for the structures. This is part of a sample that, as a whole, favours compounds with a hit. Of some 83,000 tested, about 20% had one in any assay.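 Growth was measured after 48 h exposure to one concentration of compound in 96-well plates. Values under 10 count as active.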 A number with no mark means an inactive call. Calls of active or inactive are those of the source.

Regarding `CCOC(=O)C(N=Nc1ccc(S(=O)(=O)N=C(N)N)cc1)C(C)=O` (stereo not given), the growth was 95.1% in assay [1]; 107% in assay [2]; 119% in [3]; 109% in assay [4]; 99.9% in assay [5]; 95.2% in [6]. The growth was 107% in assay [7]; 96.7% in [8]; 106% in assay [9]; 111% in [10]; 94.1% in assay [11]; 129% in assay [12]. Further, the growth in [13] is 107%; in assay [14] it was 105%; in assay [15], 101%; in [16], 125%; in assay [17], 104%; in assay [18] it was 126%. In assay [19], the growth is 124%.
For the compound `C#CCOc1ccc(/C=N/Nc2nc(-c3ccc(Cl)cc3)cs2)cc1OC`, the growth in [1] is 56.3%; in assay [2] it was 89.3%; in assay [3], 84.7%; in assay [4], 68%; in assay [5], 48.8%; in [6], 47.5%. Also, the growth in [7] is 64.4%; in [8] it was 69.2%; in assay [9], 54.7%; in [10], 81.5%; in [11] it was 26.2%; in [12], 91.6%. In addition, the growth in assay [13] is 77.1%; in [14], 27.1%; in assay [15] it was 73.8%; in assay [16], 77.4%; in assay [17], 70.6%; in assay [18], 45.5%. For the same compound, the growth in [19] is 61.1%.
With `Cc1ccc(C(=O)C(c2c[nH]c3ccccc23)c2c[nH]c3ccccc23)cc1`, the growth is 38.9% in assay [1]; 81.8% in assay [2]; 89.9% in [3]; -6.44% (active) in assay [4]; 89.9% in assay [5]; -1.59% (active) in assay [6]. Also, the growth is 49% in [7]; 32% in assay [8]; -45.7% (active) in assay [9]; 4.62% (active) in assay [10]; 5.78% (active) in assay [11]; 72.6% in assay [12]. In addition, the growth is 24.2% in assay [13]; 34% in assay [14]; 51.5% in assay [15]; 81.9% in [16]; 70.4% in assay [17]; 76.6% in assay [18]. The growth in [19] is 33.9%.
`Cn1cc(-c2cc(N)n3nc(-c4cn(C)c5ccccc45)cc3n2)c2cc(Cl)ccc21`: the growth is 21.5% in assay [1]; -1.12% (active) in assay [2]; -52.1% (active) in assay [3]; -50.2% (active) in [4]; -58.2% (active) in [5]; -62.7% (active) in assay [6]. Also, the growth in assay [7] was 2.54% (active); in [8], -86% (active); in assay [9] it was -80.1% (active); in assay [10], 22%; in [11], 1.57% (active); in assay [12], -77% (active). In addition, the growth is -45.4% (active) in assay [13]; -73.7% (active) in assay [14]; -46.4% (active) in [15]; -53.8% (active) in assay [16]; -69.3% (active) in [17]; -59.9% (active) in assay [18]. Also, in [19], the growth was -78.3% (active).
On to `Cc1ccc(NC(=O)CN2CCN(c3ncnc4c3cnn4-c3ccccc3)CC2)cc1`, for which the growth in assay [1] was 76.5%; in assay [2], 86.5%; in [3] it was 95.6%; in assay [4], 74%; in assay [5], 90.9%; in assay [6] it was -41.1% (active). Further, the growth in [7] is 89.1%; in assay [8], 105%; in assay [9], 111%; in assay [10], 92.5%; in assay [11], 59.8%; in assay [12] it was 90.8%. Further, the growth in [13] is 80.6%; in assay [14] it was 86.7%; in [15] it was 80.7%; in assay [16], 116%; in [17], 84.6%; in assay [18] it was 92.8%. Besides, the growth in assay [19] is 100%.
Regarding `CC1(c2cc3cc(Br)ccc3oc2=O)NC(=O)c2c(/C=C/C(=O)OC3CC4CCC3(C)C4(C)C)cccc2N1` (stereo not given), the growth was 79.1% in assay [20]; 75.9% in assay [1]; 92.5% in assay [3]; 68.3% in [6]; 54.6% in assay [7]; 91.5% in assay [8]. For the same compound, the growth is 88.7% in [9]; 84.3% in assay [10]; 28.4% in [11]; 102% in [12]; 98.2% in assay [13]; 75.2% in assay [14]. Also, the growth in [15] is 82.8%; in assay [16] it was 64%; in [17] it was 96.8%; in [18] it was 77%; in [19], 86%.
Consider `O=[N+]([O-])c1ccc(/C=C/c2nc3ccccc3n3c(=S)[nH]nc23)cc1`, for which the growth was 65.3% in assay [1]; 84.1% in assay [2]; 80.2% in [3]; 78% in [4]; 68.2% in assay [5]; 63.6% in [6]. In addition, the growth was 77% in assay [7]; 102% in [8]; 104% in [9]; 88% in assay [10]; 70.5% in [11]; 101% in [12]. Also, the growth in [13] is 85.9%; in [14], 78.7%; in assay [15] it was 80.1%; in [16], 125%; in assay [17], 98.4%; in assay [18] it was 94.8%. The growth in [19] was 84.4%.
Consider `CCN(CC)c1ccc(/C=N/Nc2nc(-c3ccc(Br)cc3)cs2)c(O)c1`, for which the growth is 31.7% in [1]; 96.9% in [2]; 110% in assay [3]; 89.3% in assay [4]; 104% in assay [5]; 17% in assay [6]. Besides, the growth in assay [7] is 90.5%; in assay [8], 49.9%; in assay [9], 58.3%; in assay [10] it was 91.7%; in [11] it was 4.62% (active); in [12], 53.4%. Besides, the growth in [13] was 95.9%; in assay [14], 64.9%; in [15] it was 99.7%; in [16] it was 91.5%; in [17] it was 52.3%; in assay [18] it was 91.7%. In addition, the growth in assay [19] is 54.5%.
